Screens as filed in PubChem.
Rows were chosen to be rich in hits. Some 1.1% of all compounds tested hit in one or more screens of this group.
GPT2 inh: inhibitors of human GPT2 alanine aminotransferase | Q8TD30 | Recombinant GPT2, coupled pyruvate oxidase/HRP Amplex Red fluorescence | Potency, µM (highest dose often 57.7 µM), hits mostly inhibitors | 100,000 compounds, 0.25% hits; also: nearly all actives have a fitted effect of over 60% in size
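Fluorescence read-out: pyruvate from GPT2 turnover coupled to pyruvate oxidase, HRP and Amplex Red (0.2mM ThPP, 0.2U/mL PO and HRP, 50uM Amplex final). Substrates 250uM a-KG, 2mM L-alanine; enzyme 10ng/uL; 30 min RT.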
HEK293 viab: reduces viability of HEK-293 SNCA reporter cells | HEK-293-SNCA-luc viability, GF-AFC fluorescence, 24 h | Potency, µM (highest dose often 57.1 µM), most hits filed as cytotoxic | 150,000 compounds, 0.12% hits; also: nearly all actives have a fitted effect of over 30% in size
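HEK-293-SNCA-luc cells (1500/well) plated 24 h, then exposed 24 h to a dilution series; GF-AFC added 30 min at 37C, fluorescence 405/540 nm; normalised to medium-only and DMSO wells, Hill fit.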
IP6K1 inh: blocks human inositol hexakisphosphate kinase 1; IP6K1 kinase, ADP-Glo luminescence, 2 h; active compounds read low; activity change, % (series mostly up to about 58 µM); 140,000 compounds, 0.81% hits; AID 1645851; in the data active = activity change below about -25%
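ADP-Glo luminescence measures ADP made by human IP6K1 during a 2 h RT reaction with ATP/IP6 (mix at 1.3 mM/130 uM); top library doses 57.5 and 19.1 uM final.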
SNCA expr inh: reduces expression of the alpha-synuclein gene; Potency, µM (doses to about 57.2 µM), usual class: inhibitors; 140,000 compounds, 0.17% hits; AID 1671194; HEK-293 SNCA-luciferase knock-in, luminescence, 24 h; also: nearly all actives have a fitted effect of over 45% in size
IP6K1 inh cnf: human IP6K1 inhibition, confirmatory. 1,200 compounds, 13% hits. shares compounds with IP6K1 inh. recombinant IP6K1 kinase, ADP-Glo luminescence, 2 h. Potency, µM (highest dose often 49 µM), hits mostly inhibitors; also: nearly all actives have a fitted effect of over 65% in size
Hits are given with their value; n = inactive; u = inconclusive; x = no result shown; [ ] = remark or other dose. Unless noted, calls follow the shape of the dose curve; as a rule, active = well fitted curve in the direction sought with a large enough effect; inconclusive = small, poorly fitted or top-dose-only effect, or another doubt; inactive = no such curve, though single readings can be large; an effect the other way counts as inactive or inconclusive.

SMILES	GPT2 inh	HEK293 viab	IP6K1 inh	SNCA expr inh	IP6K1 inh cnf
COP(=S)(OC)SCN1C(=O)c2ccccc2C1=O	n	n	-37	n	18µM
Cc1cc(SCc2sc(-c3ccc(C(F)(F)F)c(F)c3)nc2C)ccc1OCC(=O)O	u	n	-30	n	u
CN(Cc1cccc(-c2ccncc2)c1)C(=O)Oc1ccc(-c2ccc(C(N)=O)cc2)cc1	n	u	n	x	x
CCOC(=O)[C@H]1CN(C(=O)c2cc3ccccc3s2)[C@]2(C)C(=O)N(CC3CC3)c3ccccc3[C@H]12	n	n	n	u	x
COc1cc2c(cc1OCC1CC1)NC(=O)C21CCN(C(=O)c2cccc(C#N)c2)CC1	n	n	-27	n	n
CCOc1ccc(CN(CCc2ccc3c(c2)OCO3)Cc2cccc(OC)c2)cc1	x	n	-31	n	n
CCOC(=O)[C@H]1CN(C(=O)OCC(C)(C)C)[C@]2(C)C(=O)N(CCO)c3ccccc3[C@H]12	n	n	n	n	x
O=C(CCn1cccn1)N1C[C@H](c2cccc(F)c2F)[C@@H]2[C@H]1C1CCN2CC1	n[11.5 µM]	n	-33	n	n
Cc1ncsc1CCC(=O)N1C[C@@H](c2ccccc2)[C@@H]2[C@H]1C1CCN2CC1	n	n	n	u	x
